# Screening data: PubChem, National Center for Advancing Translational Sciences (NCATS)
# D2 PAM-1 = positive allosteric modulators of human D2 dopamine receptor | HEK293 T-REx D2, calcium flux, EC20 dopamine potentiation | potentiation, % at 10 µM | 0.34% of 340,000 active | AID 485347;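 active = potentiation over 3 SD above the plate norm, cut at about 30% in these data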; also: 0% is about no effect
# Target sequence (P14416 whole entry, looked up): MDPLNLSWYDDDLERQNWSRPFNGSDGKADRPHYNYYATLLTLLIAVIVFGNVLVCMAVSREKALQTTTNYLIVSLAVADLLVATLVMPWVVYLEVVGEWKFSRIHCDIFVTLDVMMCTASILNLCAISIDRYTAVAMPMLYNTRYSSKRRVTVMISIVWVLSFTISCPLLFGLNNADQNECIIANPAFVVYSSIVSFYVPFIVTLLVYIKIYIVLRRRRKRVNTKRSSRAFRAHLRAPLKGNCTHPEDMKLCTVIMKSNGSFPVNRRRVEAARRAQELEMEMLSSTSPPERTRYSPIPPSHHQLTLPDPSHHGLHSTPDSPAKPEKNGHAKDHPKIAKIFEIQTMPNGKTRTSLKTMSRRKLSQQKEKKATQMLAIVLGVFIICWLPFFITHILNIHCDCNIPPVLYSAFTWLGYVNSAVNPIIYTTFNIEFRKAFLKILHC
#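 Potentiation of an EC20 dopamine calcium response measured kinetically over 180 s, after a preceding 180 s compound-only read flagging agonists. Cells: inducible Hek293 Trex D2 line, 4000/well, cultured overnight at 30 C before dye loading.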
# D2 ag-1 = activates the human D2 dopamine receptor. HEK293 T-REx D2 cells, calcium flux agonist mode. activation, % at 2 µM. 0.53% of 340,000 active. AID 485358;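 active = activation over 3 SD above normal in the single-dose calcium agonist read, cut at about 30% in these data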; also: 0% is about no effect
#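 Agonism is scored from calcium flux in a force-coupled, inducible HEK293 cell line expressing D2, read kinetically for 180 s after compound addition against dopamine controls.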
# D2 ag-2 = activates the human D2 dopamine receptor; P14416; DiscoveRx PathHunter D2 beta-arrestin, luminescence, 90 min; 100% = 57 uM dopamine signal; activation, % (test concentration not listed); 0.084% of 360,000 active; AID 624465; in the data active = activation above about 40%; inconclusive = between about 15% and that limit
#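 Agonist mode: compounds alone added to overnight-plated D2 PathHunter cells for 90 min at 37 C, with 57 uM final dopamine (EC100) defining full response. Beta-arrestin recruitment detected by chemiluminescent reagent, read after 1 h at ambient temperature.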
# D2 antagonist = D2 dopamine receptor (human) antagonism. 2% of 340,000 active. HEK293 TREx D2 cells, calcium flux, dopamine EC80. inhibition, % at 10 µM; in the data active = inhibition above about 30%; inactive = below that, where a call was filed; also: 0% is about no effect
#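 Compounds are added to dye-loaded, induced HEK293 T-REx cells coupled to calcium release via D2; after a 3 min kinetic read an EC80 dopamine stimulus is given and fluorescence is recorded for 3 more min.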
# D2 PAM-2 = human D2 receptor positive allosteric modulation; P14416; DiscoveRx D2 beta-arrestin cells, luminescence, 90 min; 100% = 57 uM dopamine signal; potentiation, % (test concentration not listed); 0.23% of 360,000 active; in the data active = potentiation above about 50%; inconclusive = mostly about 30% to 49%
#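 PathHunter beta-arrestin assay in DiscoveRx D2 cells. Compounds were added with an EC20 of dopamine (50 nM final) for 90 min at 37 deg C. Luminescence was read 1 h after detection reagent, with 57 uM dopamine as the EC100 control.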
# * hit, by the source's call; ? = inconclusive; . = not tested or not shown; ! = not confirmed by another sample. Hits are enriched below; roughly 2.4% of the tested compounds scored in any of these assays.
SMILES,D2 PAM-1,D2 ag-1,D2 ag-2,D2 antagonist,D2 PAM-2
COC(=O)c1ccc(NC(=O)N2CCC(CN3CCc4ccccc4C3)CC2)cc1,.,-1,.,.,.
Cn1nccc1/C=C(/C#N)S(=O)(=O)c1ccccc1,-4,0,-2,31*,-6
CC(=O)c1sc(NC(=O)c2cc(=O)c3ccccc3o2)nc1C,3,0,3,4,68*
COc1ccc(Cl)cc1NC(=O)C(C)n1nnc2sc3c(c2c1=O)CCCC3 (stereo unspecified),-11,0,.,.,.
Cc1occc1C(=O)N/N=C/C=C/c1ccccc1[N+](=O)[O-],-20,-1,-4,38*,-5
COc1cc(-c2cc(OC)c3c(C)oc(C)c3c(=O)c2)ccc1OC(=O)c1cccc(Cl)c1,-11,.,.,.,.
Oc1ccc[n+](/C=C\c2ccccc2)c1,14,0,0,38*,-10
COc1ccc(OC)c(N(C(=O)c2ccco2)C(C(=O)NC2CCCC2)c2cc(OC)c(OC)c(OC)c2)c1 (stereo unspecified),-1,1,1,36*,3
CC1CCN(CCOc2ccccc2-c2ccccc2)CC1,-15,0,-5,75*,-14
Cc1cccc(N2CCN(CC(O)COc3ccccc3Cl)CC2)c1 (stereo unspecified),-24,9,-5,71*,-53
Cc1ccc(OCC(=O)Nc2ccc(OCc3cc(=O)n4cccc(C)c4n3)cc2)cc1C,13,1,.,.,.
CC(C)c1ccc(OCC(=O)N(Cc2cccs2)C2CCS(=O)(=O)C2)cc1 (stereo unspecified),-5,0,.,.,.
O=C(COc1ccccc1)N/N=C/c1sc(=O)n(Cc2cccc(C(=O)O)c2)c1Cl,-5,0,3,44*,-4
C/C(N)=C(/C#N)C(=O)CSc1nnc(Nc2ccccc2)s1,22,-1,10,49*,10
Cc1ccc(C(=O)N/N=C\c2ccccc2[N+](=O)[O-])cn1,.,-1,-6,-4,-9
CCN(CC(=O)NCc1ccc(Cl)cc1)C(=O)COc1cccc(Cl)c1,-9,1,-6,33*,-62
CCC(=O)N1CCc2cc(S(=O)(=O)CCC(=O)Nc3ccc(CC)cc3)ccc21,0,1,0,2,-1
CCOC(=O)C1CCN(C2CCN(Cc3nc(-c4ccccc4)no3)CC2)CC1,1,2,0,-2,-6
COc1ccc(NS(=O)(=O)c2ccc(C)c(NC(=O)NC3CCCCC3)c2)cc1,-21,-1,4,33*,-16
CC(=O)c1sc2nsc(SCCN3CCOCC3)c2c1N,-3,0,-3,6,-3
CCOc1cccc2sc(N(CCN(C)C)C(=O)/C=C/c3cccs3)nc12,-23,-1,-3,66*,-32
CCNC(=O)C1CCN(S(=O)(=O)c2ccc3c(c2)CCCN3C(C)=O)CC1,11,1,.,.,.
COc1ccc(OC)c(CNc2ncnc3onc(-c4ccc(Cl)cc4)c23)c1,-4,-1,.,.,.
O=C(NNC(=O)c1cccc(C(F)(F)F)c1)c1ccc(-n2cnnn2)cc1,.,.,-1,.,0
CCN(CC)C(=O)C1=C(C)NC(=S)NC1c1cccs1 (stereo unspecified),-7,0,-8,31*,-6
SMILES,D2 PAM-1,D2 ag-1,D2 ag-2,D2 antagonist,D2 PAM-2
CC1CCN(S(=O)(=O)c2ccc3c(ccc(=O)n3CC(=O)NCc3ccccc3)c2)CC1,3,1,.,.,.
Cc1ccccc1CNC(=O)C(=O)NCC(c1ccco1)S(=O)(=O)c1ccc(F)cc1 (stereo unspecified),1,1,.,.,.
Cc1cc(C)n(CC2CC(=O)N(c3cc(Cl)cc(Cl)c3)C2=O)n1 (stereo unspecified),-5,0,0,31*,8
CC(=O)c1c(C)[nH]c(C(=O)CSc2nnc(-c3ccco3)o2)c1C,8,0,3,-10,-3
COc1ccc(-c2cc3ccccc3n2CC(O)CN2CCC(C)CC2)cc1 (stereo unspecified),-25,0,-8,81*,-12
COc1ccc(-n2c(SCC(=O)Nc3cc(C)on3)nc3c(c2=O)SCC3)cc1,-7,-1,-2,7,-3
CCCn1c(=O)n(-c2ccccc2)c(=O)c2sc3ccccc3c21,0,.,.,.,.
COC(=O)c1cc(OC)c(OC)cc1NC(=O)c1ccc2c(c1)CCN2S(=O)(=O)c1ccccc1,0,.,.,.,.
O=C(Nc1ccc(Br)cc1)c1ccc(F)c(S(=O)(=O)N2CCc3ccccc32)c1,15,0,.,.,.
N=c1oc2ccc(Br)cc2cc1C(=O)NCc1ccc(F)cc1,-4,0,-4,9,-8
COc1cc(/C=C(/C#N)c2nc3ccccc3[nH]2)ccc1OCC(=O)Nc1ccccc1C(C)C,-6,2,1,32*,0
NC[C@H]1O[C@H](O[C@H]2[C@H](O)[C@@H](O[C@H]3O[C@H](CO)[C@@H](O)[C@H](N)[C@H]3O)[C@H](N)C[C@@H]2N)[C@H](N)C[C@@H]1O,-4,2,-2,37*,6
CCn1nnc(NC(=O)c2ccco2)n1,13,0,-2,69*,4
CCOc1ccccc1N(C)C(=O)c1sc2nc3n(c(=O)c2c1C)CCCC3,0,-1,.,.,.
CC(NC(=O)c1ccccc1F)c1nnc(SCC(=O)Nc2nccs2)n1C (stereo unspecified),41*,1,4,-3,-3
CCOC(=O)C1=C(c2ccccc2)NC(SCC(=O)Nc2ccc(C)cc2)=C(C#N)C1c1ccco1 (stereo unspecified),13,1,0,55*,-7
CCOC(=O)c1ccc(NC(=O)C2CCN(S(=O)(=O)Cc3ccccc3)CC2)cc1,11,0,.,.,.
COC(=O)/C(=C/c1ccc(OC)cc1)NC(=O)c1ccco1,-4,0,-1,8,4
COc1ccc(C2=CC(c3ccccc3Cl)n3nc(-c4ccc(C)cc4)nc3N2)cc1 (stereo unspecified),7,-1,.,.,.
CCOc1ccc(C(=O)Nc2c3c(nn2C(C)(C)C)CSC3)cc1OCC,-7,0,-4,30*,-7
O=C1CC(c2nc3ccccc3n2Cc2c(F)cccc2Cl)CN1c1cccc(C(F)(F)F)c1 (stereo unspecified),-4,0,.,.,.
Cc1sc(N/N=C/c2cccs2)nc1-c1ccccc1,-9,0,?,-16,66*
